# Screens from PubChem.
# ROC1-CUL1 inh: inhibitors of human ROC1-CUL1 ubiquitin ligase activity. P62877+Q13616. in vitro K48 di-Ub FRET, acceptor:donor ratio, 45 min. inhibition, % at 10 µM. actives 0.6% (n = 140,000). AID 1347404; in the data active = inhibition above about 25%
# Target sequence (P62877 whole entry, looked up): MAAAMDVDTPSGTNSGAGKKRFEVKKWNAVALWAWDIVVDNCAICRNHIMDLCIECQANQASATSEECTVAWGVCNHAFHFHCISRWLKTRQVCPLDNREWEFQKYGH
# Target sequence (Q13616 whole entry, looked up): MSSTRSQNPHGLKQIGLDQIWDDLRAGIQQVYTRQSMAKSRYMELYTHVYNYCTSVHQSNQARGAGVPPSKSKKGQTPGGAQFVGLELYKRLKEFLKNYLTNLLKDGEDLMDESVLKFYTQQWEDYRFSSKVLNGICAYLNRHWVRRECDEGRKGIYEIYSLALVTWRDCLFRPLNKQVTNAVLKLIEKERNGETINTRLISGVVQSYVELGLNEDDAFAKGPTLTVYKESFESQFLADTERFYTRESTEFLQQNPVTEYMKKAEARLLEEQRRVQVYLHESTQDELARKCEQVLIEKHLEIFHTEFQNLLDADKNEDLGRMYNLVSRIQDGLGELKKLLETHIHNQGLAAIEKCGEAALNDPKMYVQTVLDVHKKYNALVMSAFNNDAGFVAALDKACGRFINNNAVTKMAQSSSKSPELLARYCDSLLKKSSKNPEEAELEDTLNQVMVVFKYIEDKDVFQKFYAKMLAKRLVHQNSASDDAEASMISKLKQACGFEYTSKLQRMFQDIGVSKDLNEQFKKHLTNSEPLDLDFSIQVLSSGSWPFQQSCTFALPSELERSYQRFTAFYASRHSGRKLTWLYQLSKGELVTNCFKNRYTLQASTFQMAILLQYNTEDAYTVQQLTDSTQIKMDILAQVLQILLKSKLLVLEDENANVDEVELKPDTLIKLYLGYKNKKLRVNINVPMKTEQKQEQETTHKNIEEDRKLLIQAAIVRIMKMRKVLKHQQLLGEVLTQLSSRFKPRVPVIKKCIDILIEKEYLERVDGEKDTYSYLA
# * marks the source's active call; other numbers are inactive results. The full list was thinned out, with hits kept by preference.
SMILES,ROC1-CUL1 inh
Cn1c(-c2ccncc2)nc2cc(C(=O)NCc3ccccc3Cl)cc(NC(=O)C3CCC3)c21,0
O=[N+]([O-])c1ccc(N2CCCCC2)nc1,4
O=C(Nc1ccc(S(=O)(=O)Nc2ccc(I)cc2)cc1)C(F)(F)F,-7
O=C(O)c1cccnc1SCc1c(F)c(F)c(F)c(F)c1F,13
COc1ccc2c(c1O)SC(=O)C2,106*
N#CC(C#N)=C/C=C(/Cl)c1ccccc1,11
N=C1/C(=C/c2ccc(-c3ccccc3)o2)C(=O)N=C2SC(c3ccccc3Cl)=NN12,4
O=C(Nc1ccnn1C1CCN(C2CCCC2)CC1)c1cccnc1,15
CC1=Nc2c(C(=O)Nc3ccccc3)cnn2C(c2ccccc2)C1C(=O)Nc1ccc(C)cc1C (configuration not stated),1
COc1cc2c(c(O)c1OC)C(=O)C(=O)CC=C2,33*
O=C(OC1=CC(=O)c2ccccc2C1=O)c1ccccc1,-17
CCSc1nnc(NC(C)=O)s1,6
CCCC(=O)NNC(=O)c1ccccc1C,1
O=S(=O)(c1ccccc1)c1nc(Cl)ns1,8
CCOC(=O)N1C(=O)c2ccccc2NC1(C(F)(F)F)C(F)(F)F,-3
N#Cc1c(-c2ccccc2)cc(-c2cccs2)nc1SCCN1CCOCC1,0
COCCN1C(=O)C(Cc2ccc(-c3cccc(C(=O)O)c3)o2)=NC1=S,35*
CCOC(=O)C1=CN(c2ccc(F)cc2)C=C(C(=O)OCC)C1c1cccc(Cl)c1,-3
COc1cccc(C2c3c(cc(C)oc3=O)OC(=N)C2[N+](=O)[O-])c1 (configuration not stated),4
O=C(O)c1cccc(N2C(=O)/C(=C/c3ccc(Cl)cc3)SC2=S)c1,31*
CC(C)(C)C1(C)Oc2cccc(O)c2O1 (configuration not stated),20
CC(C)n1cc(NC(=O)c2ccc(C3CCCN3)s2)nn1 (configuration not stated),1
COC(=S)c1csc2nnsc12,-9
Cn1c(SCC#CCO)nc2ccccc2c1=O,3
Cc1[nH]c2ccc(CNC3CCN(Cc4ccccn4)CC3)cc2c1C,-7
SMILES,ROC1-CUL1 inh
Cc1ccccc1S(=O)(=O)Nc1cc(Cl)cc(Cl)c1,13
COc1ccc(-c2[nH]nc3c2C(c2ccoc2)C(C#N)C(=N)O3)cc1 (configuration not stated),-7
Cc1cc(/C=C2/C(=O)NC(=S)N(c3cccc(F)c3)C2=O)c(C)n1-c1ccccc1,14
N#CC1=CC2CCCC2=NC1=S (configuration not stated),106*
COC(=O)c1cc(-c2ccc(/C=C3/C(=O)NN(c4ccc(C)cc4)C3=O)o2)ccc1Cl,13
O=C(O)c1ccc(CNC(=O)c2ccc3c(c2)C(=O)N(Cc2ccccc2)C3=O)cc1,4
O=C(O)Cn1cc(/C=C2\SC(=Nc3ccccc3)N(c3ccccc3)C2=O)c2ccccc21,97*
O=C(O)c1ccc(-c2ccc(/C=C3\SC(=O)N(CC(=O)N4CCOCC4)C3=O)o2)cc1Cl,-1
COc1ccc(-c2cn3c(C(=O)N(C)Cc4ccco4)csc3n2)cc1F,12
O=C(/C=C\c1ccco1)Nc1cccc(C(=O)Nc2cccc(O)c2)c1,-4
Oc1ccc(-c2cnc3ccccc3n2)cc1O,84*
Cc1ccc(S(=O)(=O)C(F)F)cc1,9
O=C(c1ccccc1)c1coc2cc(Br)c(O)c(Br)c12,15
O=C(N/N=C/c1ccc(Cl)cc1Cl)c1ccc(O)c(O)c1,4
C=CCOc1ccc(/C=C2\C(=O)NN(c3ccc(Cl)cc3)C2=O)cc1OC,-10
CCCNS(=O)(=O)c1ccc(F)c(OCC)c1,8
O=C1C2C3C=CC(C3)C2C(=O)N1c1ccccc1OS(=O)(=O)c1ccc(Cl)cc1 (configuration not stated),0
CCc1ccc(CNc2ccc(O)cc2)cc1,-15
CCOC(=O)c1c2c(n(CC(=O)c3ccc(Br)cc3)c1C)C(=O)C(=O)c1ccccc1-2,-3
N#CC1=CC2CCCCCCC2=NC1=S (configuration not stated),0
Cc1nn(C)cc1CN(C)C(=O)c1cc2nc(-c3ccc(Br)cc3)cc(C(F)(F)F)n2n1,-2
Cc1ccccc1-n1ncc(SCc2ccccc2)c(Cl)c1=O,-2
CCc1ccc(NC(=O)CC2C(=O)N(c3ccc(OC)cc3)C(=O)N2Cc2ccc(OC)cc2)cc1 (configuration not stated),-4
Cc1cccc(C(C)C)c1NC(=O)c1ccc2c(c1)CCN2S(C)(=O)=O,3
c1ccc2cc(N3CCCCC3)ncc2c1,65*
SMILES,ROC1-CUL1 inh
CC(C)(C)c1cc(/C=N/NC(=O)c2ccc(Cl)cc2Cl)cc(C(C)(C)C)c1O,2
CN1C2CCC1/C(=C/c1cc(Br)cs1)C(=O)/C2=C\c1cc(Br)cs1,-9
O=C(CSc1nnc(CCc2ccccc2)n1-c1ccccc1)N1CCCCC1,5
Cc1ccc(C2=CSC3=NN=C(c4ccccc4)C(c4ccccc4)N23)cc1 (configuration not stated),2
Cc1ccsc1/C=C1/C(=O)NC(=S)N(c2cccc(Cl)c2Cl)C1=O,54*
CCOC1(OCC)C2(Cl)C(Cl)=C(Cl)C1(Cl)C1C(=O)C=CC(=O)C12 (configuration not stated),-7
Cc1ccc(-n2nnnc2-c2c[nH]c3cc(Cl)c(F)cc23)cc1,4
C/C=C/c1nc(SC)c(C#N)c(=O)[nH]1,62*
CC(C)C(C(=O)O)N1C(=O)/C(=C/c2ccc(F)cc2)SC1=S (configuration not stated),15
Cc1cc(-c2[nH]nc3c2C(c2ccc(Br)cc2)C(C#N)C(=N)O3)c(C)s1 (configuration not stated),8
CC(C)c1ccc(N2C(=O)/C(=C/c3ccc(O)cc3)C(=O)NC2=S)cc1,0
Cc1ccc(N2CCN(CN3C(=O)S/C(=C/c4ccco4)C3=O)CC2)cc1,-4
O=C(Oc1ccc2c(C(F)(F)F)cc(=O)oc2c1)c1ccccc1,-1
COc1cc(/C=C2/SC(=O)N(Cc3ccc(F)cc3)C2=O)cc(I)c1OCC(=O)O,98*
OCCN1c2ccccc2CCc2ccccc21,-2
Cc1ccc(N2CCC(C3CCN(CC(C)C)CC3)C2)nn1 (configuration not stated),-6
CCOC(=O)c1c(-n2c(C)cc(/C=C3\C(=O)NC(=S)N(c4ccccc4)C3=O)c2C)sc2c1CCCC2,49*
CN(C)c1ccc(-n2cccc2/C=C2\C(=O)NC(=S)N(c3ccc(Br)cc3)C2=O)cc1,7
COc1ccc(N2C(=O)/C(=C\c3ccc(O)c(Br)c3)SC2=S)cc1,42*
Cn1cc(C(c2ccco2)c2cn(C)c3ccccc23)c2ccccc21,-14
O=C1CC(=O)c2sc3nc(-c4ccccc4)ccc3c2N1,1
CCC(CC)C(=O)N1c2ccccc2C(C)(c2ccccc2)CC1(C)C (configuration not stated),28*
O=C1NC(=Nc2ccc(F)cc2)S/C1=C\c1ccc(O)c(Br)c1,2
CCCCCC1=NN2C(=N)/C(=C\c3ccc([N+](=O)[O-])o3)C(=O)N=C2S1,101*
Cc1ccc(N(CC(=O)N/N=C/c2c(Cl)cccc2Cl)S(=O)(=O)c2ccccc2)cc1,12
COc1ccc2cc3cc(C(=O)N4CCN(c5ccccc5F)CC4)oc3nc2c1,-5
COc1cc(/C=C2\C(=O)N(c3ccc(S(N)(=O)=O)cc3)N=C2C(F)(F)F)ccc1OCC(C)C,35*
COC(=O)c1ccc(N=C2S/C(=C\c3ccc(Sc4ccccc4)o3)C(=O)N2C)cc1,1
